A short description of test [1]: qHTS assay to identify small molecule antagonists of the glucocorticoid receptor (GR) signaling pathway - cell viability counter screen (AID 720693). Also: nearly all actives have a fitted effect of over 55% in size. Background: Quantitative high-throughput screening tests each substance at several concentrations.
Test [2] in a line: qHTS assay for identifying genotoxic compounds that show differential cytotoxicity against isogenic chicken DT40 cell lines with known DNA damage response pathways - Rev3 mutant cell line (AID 743014). Also: nearly all actives have a fitted effect of over 55% in size. Also: potency is read from the fitted curve at half-maximal effect.
Test [3] is described as follows: qHTS assay to identify small molecule antagonists of the androgen receptor (AR) signaling pathway using the MDA cell line - cell viability counter screen (AID 743041; also: nearly all actives have a fitted effect of over 45% in size). Summed up: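 Viability read by CellTiter-Fluor fluorescence in the same wells as the antagonist screen, added after 15.5 h of a 16 h, 37C exposure. Human breast carcinoma MDA-kb2 AR-luc cells, compounds co-dosed with agonist R1881.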

A short description of test [4]: qHTS assay to identify small molecule antagonists of the thyroid receptor (TR) signaling pathway - cell viability counter screen (AID 743064). Also: nearly all actives have a fitted effect of over 50% in size. Summed up: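 Counter screen for cytotoxicity: compound plus T3 (1 nM final) on GH3.TRE-Luc cells, 23.5 h at 37 °C, then fluorescence viability readout with CellTiter-Fluor.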
Test [5] in a line: qHTS assay to identify small molecule antagonists of the thyroid receptor (TR) signaling pathway (AID 743065). Also: nearly all actives have a fitted effect of over 55% in size. Also: potency is read from the fitted curve at half-maximal effect. Summed up:
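Antagonism measured as loss of luciferase signal in GH3 cells stably carrying a TRE-luciferase reporter, co-treated with compound and T3 (1 nM final) for 23.5 h at 37 C. Viability was read in the same well by CellTiter-Fluor.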

In test [6] the test system is thyroid hormone receptor (rat, GH3 cells). The test is described as follows: qHTS assay to identify small molecule agonists of the thyroid receptor (TR) signaling pathway (AID 743066; calls by dose curve).
Test [7] can be described thus: qHTS assay to identify small molecule antagonists of the estrogen receptor alpha (ER-alpha) signaling pathway - cell viability counter screen (AID 743074; calls by dose curve;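 also: HEK293 cells carrying ER-alpha-UAS-bla reporter stimulated with 17beta-estradiol; nearly all actives have a fitted effect of over 45% in size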; also: potency is read from the fitted curve at half-maximal effect).
Test [8] in a line: qHTS assay to identify small molecule antagonists of the estrogen receptor alpha (ER-alpha) signaling pathway using the BG1 cell line - cell viability counter screen (AID 743081).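 Also: compound given together with 17beta-estradiol as the ER stimulus; series mostly up to about 70 µM; nearly all actives have a fitted effect of over 45% in size.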
A further test has as its target Aromatase (Homo sapiens) (UniProt P11511). The test is described as follows: qHTS assay to identify aromatase inhibitors (AID 743083). Also: nearly all actives have a fitted effect of over 55% in size. Also: potency is read from the fitted curve at half-maximal effect.
The target of test [9] is Estrogen receptor (Homo sapiens) (UniProt P03372). The test is described as follows: qHTS assay to identify small molecule antagonists of the estrogen receptor alpha (ER-alpha) signaling pathway (AID 743069; active = well fitted curve in the direction sought with a large enough effect in the signal ratio in the repeat runs, not every such curve was filed as active; the % refers to the signal ratio). Summed up: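 Antagonist mode: compounds in DMSO were co-added with 17beta-estradiol to ER-alpha-bla HEK293 cells (2% charcoal-stripped serum) and left 18 h at 37C. Reporter inhibition was measured as FRET fluorescence after 2 h LiveBLAzer substrate at room temperature.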

For test [10] the target is unchanged. The test is described as follows: qHTS assay to identify small molecule agonists of the estrogen receptor alpha (ER-alpha) signaling pathway (AID 743075; calls by dose curve;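 also: HEK293 GripTite cells with ER-alpha and UAS-driven beta-lactamase reporter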).
The target is the same in test [11]. The test is described as follows: qHTS assay to identify small molecule agonists of the estrogen receptor alpha (ER-alpha) signaling pathway using the BG1 cell line (AID 743079). Also: nearly all actives have a fitted effect of over 20% in size.
Test [12] is described as follows: qHTS assay to identify small molecule antagonists of the estrogen receptor alpha (ER-alpha) signaling pathway using the BG1 cell line (AID 743080; calls by dose curve;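 also: BG1 cells stimulated with 17beta-estradiol alongside compound; series mostly up to about 70 µM; nearly all actives have a fitted effect of over 25% in size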). The method in brief: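 Quantitative HTS on the Tox21 10K library: BG1 cells with endogenous ER-alpha and ERE-luciferase reporter, 17beta-estradiol stimulation, 21.5 h compound exposure, luminescence endpoint with parallel fluorescence cytotoxicity counter-read.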

Test [13] is described as follows: qHTS assay for identifying genotoxic compounds that show differential cytotoxicity against isogenic chicken DT40 cell lines with known DNA damage response pathways - Rad54/Ku70 mutant cell line (AID 743015). Also: nearly all actives have a fitted effect of over 60% in size. Also: potency is read from the fitted curve at half-maximal effect.
Test [14] in a line: qHTS assay to identify small molecule antagonists of the androgen receptor (AR) signaling pathway - cell viability counter screen (AID 743033; also: nearly all actives have a fitted effect of over 45% in size).
Test [15] is described as follows: qHTS assay for identifying genotoxic compounds that show differential cytotoxicity against isogenic chicken DT40 cell lines with known DNA damage response pathways - wild type cell line (AID 743012). Also: nearly all actives have a fitted effect of over 60% in size. Also: potency is read from the fitted curve at half-maximal effect. The method in brief:
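Viability by ATP luminescence (CellTiter-Glo, 30 min RT) after 40 h compound treatment at 37 C/5% CO2, using 300 parental DNA repair-proficient DT40 cells per well.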

The target in test [16] is Androgen receptor (Homo sapiens) (UniProt P10275). The test is described as follows: qHTS assay to identify small molecule agonists of the androgen receptor (AR) signaling pathway (AID 743036; active = well fitted activation curve with a large enough effect in the signal ratio in the repeat runs, with a control signal flat, not every such curve was filed as active; the % refers to the signal ratio; also: potency is read from the fitted curve at half-maximal effect). The method in brief: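 In this Tox21 qHTS, 2,000 HEK293 AR-bla cells per well were incubated with compounds for 16 h at 37C and 5% CO2. Fluorescence intensity was recorded 2 h after adding LiveBLAzer B/G FRET substrate at room temperature.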

For test [17] the target is unchanged. The test is described as follows: qHTS assay to identify small molecule agonists of the androgen receptor (AR) signaling pathway using the MDA cell line (AID 743040; also: nearly all actives have a fitted effect of over 20% in size). The method in brief: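 Luciferase agonist assay: 16 h compound exposure at 37C without CO2 in MDA-kb2 AR-luc cells, whose MMTV promoter responds to both AR and GR. Luminescence measured after 30 min room-temperature incubation with ONE-Glo.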

For test [18] the target is unchanged. Kind of test: qHTS assay to identify small molecule antagonists of the androgen receptor (AR) signaling pathway using the MDA cell line (AID 743042; also: nearly all actives have a fitted effect of over 55% in size). Summed up:
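Antagonist mode: compounds plus R1881 agonist added to MDA-kb2 AR-luc cells, incubated 16 h at 37C. Luciferase reporter luminescence quantified, with multiplexed CellTiter-Fluor readout for cell viability.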

The values below come from PubChem BioAssay (Tox21).

Values joined by “and” are separate entries in the source; they are usually repeats but may differ in a detail not shown here. Identical values can stand only once. Unmarked numbers belong to inactive results. Inconclusive results are not listed. Active and inactive are the calls of the source. Unless noted, calls follow the shape of the dose curve; as a rule, active = well fitted curve in the direction sought with a large enough effect in the repeat runs; inconclusive = weak or mixed curves; inactive = no such curve, though single readings can be large; an effect the other way counts as inactive or inconclusive.

Androgen receptor (Homo sapiens), sequence (P10275 whole entry, looked up): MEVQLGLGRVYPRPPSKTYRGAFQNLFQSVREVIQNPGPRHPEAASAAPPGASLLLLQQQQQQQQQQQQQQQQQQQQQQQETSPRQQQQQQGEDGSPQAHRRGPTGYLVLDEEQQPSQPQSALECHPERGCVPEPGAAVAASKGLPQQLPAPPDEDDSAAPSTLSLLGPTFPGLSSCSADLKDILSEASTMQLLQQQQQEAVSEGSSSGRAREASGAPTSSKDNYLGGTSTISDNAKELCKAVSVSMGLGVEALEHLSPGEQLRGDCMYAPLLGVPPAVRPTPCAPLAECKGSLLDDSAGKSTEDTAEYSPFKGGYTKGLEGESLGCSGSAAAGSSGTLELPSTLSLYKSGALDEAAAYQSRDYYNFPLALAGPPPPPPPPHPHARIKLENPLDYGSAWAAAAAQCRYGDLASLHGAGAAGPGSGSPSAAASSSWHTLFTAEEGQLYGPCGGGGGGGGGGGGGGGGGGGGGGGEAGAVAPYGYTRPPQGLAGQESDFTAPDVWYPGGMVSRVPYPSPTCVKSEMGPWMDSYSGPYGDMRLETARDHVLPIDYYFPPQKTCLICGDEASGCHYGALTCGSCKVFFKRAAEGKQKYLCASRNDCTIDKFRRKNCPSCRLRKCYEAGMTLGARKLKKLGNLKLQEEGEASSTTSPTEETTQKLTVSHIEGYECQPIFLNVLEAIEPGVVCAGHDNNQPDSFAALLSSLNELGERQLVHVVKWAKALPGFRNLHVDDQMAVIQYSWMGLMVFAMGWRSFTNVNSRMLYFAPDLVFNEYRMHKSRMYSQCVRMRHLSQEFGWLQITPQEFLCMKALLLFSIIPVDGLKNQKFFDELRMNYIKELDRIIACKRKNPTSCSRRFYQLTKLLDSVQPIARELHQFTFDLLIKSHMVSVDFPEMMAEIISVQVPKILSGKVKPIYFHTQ
Aromatase (Homo sapiens), sequence (P11511 whole entry, looked up): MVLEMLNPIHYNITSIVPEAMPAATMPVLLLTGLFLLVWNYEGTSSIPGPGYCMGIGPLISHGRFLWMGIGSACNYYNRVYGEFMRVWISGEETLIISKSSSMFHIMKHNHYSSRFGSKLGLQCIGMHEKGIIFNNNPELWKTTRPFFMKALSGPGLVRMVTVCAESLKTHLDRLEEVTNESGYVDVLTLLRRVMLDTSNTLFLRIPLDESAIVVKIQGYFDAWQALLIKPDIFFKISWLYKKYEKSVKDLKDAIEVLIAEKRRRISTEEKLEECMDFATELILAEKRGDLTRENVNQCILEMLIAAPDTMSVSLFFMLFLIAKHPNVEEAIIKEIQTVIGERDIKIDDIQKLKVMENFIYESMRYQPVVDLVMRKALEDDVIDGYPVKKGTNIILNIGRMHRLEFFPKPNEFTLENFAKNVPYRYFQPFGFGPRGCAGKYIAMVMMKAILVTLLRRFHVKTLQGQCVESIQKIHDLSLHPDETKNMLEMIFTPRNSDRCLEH
Estrogen receptor (Homo sapiens), sequence (P03372 whole entry, looked up): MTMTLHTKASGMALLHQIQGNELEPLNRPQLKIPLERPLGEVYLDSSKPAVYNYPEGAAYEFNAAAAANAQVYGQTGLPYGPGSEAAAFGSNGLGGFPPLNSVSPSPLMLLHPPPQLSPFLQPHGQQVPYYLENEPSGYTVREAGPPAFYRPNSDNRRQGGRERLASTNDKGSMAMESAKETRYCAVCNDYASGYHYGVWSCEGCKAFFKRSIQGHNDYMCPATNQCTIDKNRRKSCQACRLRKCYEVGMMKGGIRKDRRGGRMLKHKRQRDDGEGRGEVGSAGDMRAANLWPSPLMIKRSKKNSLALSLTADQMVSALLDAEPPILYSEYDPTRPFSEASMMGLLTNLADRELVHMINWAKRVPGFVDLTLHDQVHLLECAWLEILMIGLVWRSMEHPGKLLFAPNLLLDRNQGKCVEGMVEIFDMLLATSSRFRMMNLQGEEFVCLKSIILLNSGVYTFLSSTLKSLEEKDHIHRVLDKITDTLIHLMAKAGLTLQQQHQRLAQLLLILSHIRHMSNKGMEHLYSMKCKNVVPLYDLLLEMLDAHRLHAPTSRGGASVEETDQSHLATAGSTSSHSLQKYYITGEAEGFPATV

Regarding `C=CC(=O)OCCOc1ccccc1`, the Potency entry in test [1], in test [3], in test [4], in test [6], in test [7] and in [8] was “inactive” throughout. The Potency result in the test with Aromatase (Homo sapiens) is “inactive”. Moreover, the Potency in test [2] was 61.1 µM (active); in [5], 54.4 µM (active).
As for `C[N+]1(C)CCC(OC(=O)C(O)(c2ccccc2)C2CCCC2)C1` (stereo unspecified), the Potency entry in test [1], in test [3], in test [9], in test [10], in test [11] and in test [12] was “inactive” in each case. Besides, the Potency result in test [8] is “inactive”.
In the case of `COS(=O)(=O)C(F)(F)F`, the Potency entry in test [1], in [13], in [4], in test [5], in [6] and in test [9] was “inactive” in each case. In addition, the Potency result (in [7]; in test [10]; in test [11]; in [12]; in [8]; with Aromatase (Homo sapiens)) was “inactive” in each case.
As for `COc1cc2nc(N3CCN(C(=O)C4COc5ccccc5O4)CC3)nc(N)c2cc1OC` (stereo unspecified), the Potency result in [1], in test [2], in test [3], in test [6], in test [7] and in [8] was “inactive” each time. In addition, in [5], the Potency is 29.8 µM (active).
As to `CCCCCCCCCCCCN1CCCCCC1=O`, the Potency result in test [1], in test [14], in test [3], in test [4], in test [6] and in test [8] was “inactive” throughout. In test [7], the Potency is 43.6 µM (active).
As to `CCOCC(O)COc1ccc(NC(=O)CC[S+](C)C)cc1` (stereo unspecified), the Potency result in test [1], in test [13], in test [14], in test [3], in test [4] and in [5] was “inactive” each time. The Potency entry in test [6], in [9], in test [7], in test [10], in [11] and in [12] was “inactive” in each case. In addition, the Potency entry (in test [8]; in the test with Aromatase (Homo sapiens)) was “inactive” throughout.
For `CCC(C)(C)CC`, the Potency entry in test [1], in [5], in [6], in [7] and in test [8] was “inactive” each time.
As for `C[N+](C)(C)CCOC(=O)CCC(=O)OCC[N+](C)(C)C`, the Potency entry in test [15], in [2], in test [13], in test [14], in test [3] and in test [4] was “inactive” throughout. For the same compound, the Potency entry in test [5], in test [6], in [9], in test [7], in test [10] and in test [11] was “inactive” throughout. Besides, the Potency entry (in test [12]; in test [8]; in the test with Aromatase (Homo sapiens)) was “inactive” in each case.
For the compound `COC(=O)C1=C(C)NC(COC(N)=O)=C(C(=O)OC(C)C)C1c1cccc(Cl)c1Cl` (stereo unspecified), the Potency in [15] was 23.7 µM (active); in [13] it was 23.7 µM (active); in test [16], 10.7 µM (active); in test [5] it was 16.8 µM (active); with Aromatase (Homo sapiens) it was 29.8 µM (active). The Potency entry in test [14], in test [17], in [3], in test [18], in [7] and in [11] was “inactive” each time. In addition, the Potency result in test [12] was “inactive”.
Consider `CC(C)C[C@H]1C(=O)N2CCC[C@H]2[C@]2(O)O[C@](NC(=O)[C@@H]3C=C4c5cccc6[nH]c(Br)c(c56)C[C@H]4N(C)C3)(C(C)C)C(=O)N12`, for which the Potency in test [15] is 5.31 µM (active) and 11.6 µM (active); in test [2] it was 10.6 µM (active) and 7.34 µM (active); in test [13], 7.5 µM (active) and 10.4 µM (active); in test [5] it was 13.3 µM (active) and 16.4 µM (active). Besides, the Potency result in test [14], in [3], in [6], in [7] and in test [8] was “inactive” throughout.
`O=C(c1ccc(F)cc1)C1CCN(CCn2c(=S)[nH]c3ccccc3c2=O)CC1`: the Potency entry in test [17], in [3], in [18], in test [4], in test [5] and in test [6] was “inactive” each time. The Potency entry (in test [7]; in test [8]; with Aromatase (Homo sapiens)) was “inactive” each time.
